Assay outcomes from PubChem.
Only some compounds are listed: those with a hit (about 8% of all), similar ones and a draw of the others.
SARS PLP yeast: qHTS of Yeast-based Assay for SARS-CoV PLP; S. cerevisiae expressing SARS-CoV PLpro, growth rescue; Potency, µM (top dose mostly 32.9 µM), actives largely listed as activators; 330,000 compounds, 0.19% hits; calls by dose curve; further: nearly all actives have a fitted effect of over 55% in size
Lassa entry inh: qHTS for Inhibitors of binding or entry into cells for Lassa Virus. Potency, µM (doses to about 37.9 µM), usual class: inhibitors. Lassa virus pseudotype entry inhibition, cell reporter. 300,000 compounds, 1.2% hits; calls by dose curve; tested in HEK293 cells; further: nearly all actives have a fitted effect of over 50% in size
FMDV inh: High Throughput Screening for Foot and Mouth Disease Virus Antivirals. FMDV antiviral cell-based qHTS. Potency, µM (doses to about 57.9 µM), hits mostly inhibitors. 410,000 compounds, 1.2% hits. AID 1159524, 2015; calls by dose curve; tested in HEK293T cells; further: read-out not given here; nearly all actives have a fitted effect of over 45% in size
HCV inh: qHTS Assay for Inhibitors of Hepatitis C Virus (HCV); Huh7.5.1 HCVcc-Cre infection, luciferase reporter, 44 h; 340,000 compounds, 3.4% hits; Potency, µM (doses to about 41.8 µM), most hits filed as inhibitors; active means well fitted inhibition curve with a large enough effect; inconclusive means small, poorly fitted or top-dose-only effect, or another doubt; inactive means no such curve, though single readings can be large or run the other way
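Infectious HCVcc-Cre (~0.5 moi) was added to cells just after compound, with cells seeded 4 h earlier at 1,000 per well. Luciferase activity after 44 h culture reported infection; substrate was incubated 15 min at room temperature before reading.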
MARV entry inh: qHTS for inhibitors of binding or entry into cells for Marburg Virus | 300,000 compounds, 1.8% hits | AID 540276, 2011 | Potency, µM (series often up to 37.8 µM), most hits filed as inhibitors | Marburg virus pseudotyped entry inhibition, cell reporter; calls by dose curve; tested in HEK293 cells
HCMV inh: qHTS Assay for inhibitors of the human cytomegalovirus (HCMV). HFF cells, HCMV-luciferase reporter, 72 h; stronger effect = lower value. activity change, negative = inhibition, % at 57.5 µM. 410,000 compounds, 4.5% hits. AID 1259415, 2018; in the data active means activity change below about -60%; inconclusive means no clear call, values can overlap the other calls; inactive means above about -39%
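After 16 h attachment at 37C, HFF cells received test compound and HCMV-luciferase (1 PFU/cell); reporter luminescence read 72 h later, data normalized against buffer-only and known inhibitor Salinomycin.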
Large screens that a line does not name were inactive; ! = a repeat was not active.

Cc1cc(C)c(S(=O)(=O)N2CCN(C(=O)c3c(C)nn(-c4ccccc4)c3Cl)CC2)c(C)c1	Lassa entry inh inconclusive, FMDV inh 25µM, HCV inh inconclusive, MARV entry inh 14µM, HCMV inh -72 (no result: SARS PLP yeast)
O=C1CC[C@@H](C(=O)NCC2Cc3cc(Cl)cc(-c4ccc5[nH]ccc5c4)c3O2)N1 (stereo not given in full)	none (no result: SARS PLP yeast, Lassa entry inh, HCV inh, MARV entry inh, HCMV inh)
Cc1nc2ccc(F)cc2cc1C(=O)NCc1ccco1	none
COc1ccc2c(-c3ccccc3)cc(SCC(N)=O)nc2c1	Lassa entry inh inconclusive, HCV inh inconclusive, MARV entry inh 5.6µM
COc1ccc2nc(-c3ccccc3)cc(C(=O)OCC(=O)N3CCCCC3)c2c1	HCV inh inconclusive, HCMV inh -62 (no result: Lassa entry inh, MARV entry inh)
Cc1cccc(NC(=O)c2oc3ccc(S(=O)(=O)N(C)C4CCCCC4)cc3c2C)c1C	HCMV inh -75 (no result: SARS PLP yeast, HCV inh, MARV entry inh)
COc1ccc2ccccc2c1CNCCN1CCOCC1	none (no result: Lassa entry inh, MARV entry inh)
COc1ccc([C@H]2C[C@H](c3ccc(C)cc3)Nc3nc(N)nn32)cc1	none (no result: SARS PLP yeast, Lassa entry inh, FMDV inh, HCV inh, HCMV inh)
COc1ccc(Nc2oc(COc3cccc(C)c3)nc2C#N)cc1	Lassa entry inh 11.2µM, HCV inh inconclusive, MARV entry inh inconclusive
CC(C)(C)c1ccc(C(=O)CCCN2CCC(OC(c3ccccc3)c3ccccc3)CC2)cc1	Lassa entry inh 5.2µM, MARV entry inh inconclusive (no result: SARS PLP yeast, FMDV inh, HCV inh, HCMV inh)
O=C(c1ccc(F)cc1)N1CCN2C(=O)c3ccccc3C12c1ccc(Cl)cc1 (stereo not given)	MARV entry inh inconclusive, HCMV inh -63.6
CCOc1ccc(NC(=O)Nc2cccc(C(=O)O)c2)cc1	Lassa entry inh inconclusive, FMDV inh 1.6µM, MARV entry inh inconclusive
c1ccc(-c2nnc(-c3ccccn3)s2)nc1	Lassa entry inh inconclusive, MARV entry inh 1.1µM
CCCN(CCC)CCCNc1ccc(C(=O)Nc2cccc(OC)c2)cc1[N+](=O)[O-]	HCV inh inconclusive, MARV entry inh inconclusive, HCMV inh inconclusive
NS(=O)(=O)c1ccc(CCNc2nccn(-c3cccc(C(F)(F)F)c3)c2=O)cc1	none (no result: SARS PLP yeast, HCV inh, MARV entry inh)
CC(=O)Nc1ccc(S(=O)(=O)NCc2cccn2Cc2cccc(C)c2)cc1	Lassa entry inh inconclusive (no result: SARS PLP yeast, HCV inh, MARV entry inh)
CC(C)CS(=O)(=O)c1oc(-c2ccc(F)cc2)nc1S(=O)(=O)c1ccccc1	Lassa entry inh inconclusive, FMDV inh 25.1µM, MARV entry inh inconclusive, HCMV inh -99.8 (no result: SARS PLP yeast, HCV inh)
C/C(=N\Nc1ccc2nncn2n1)c1ccco1	MARV entry inh inconclusive
NC(=O)c1ccc(=O)n(C2OC(CO)C(O)C2O)c1 (stereo not given)	none (no result: SARS PLP yeast)
COc1cccc(NC(=O)c2ccc(NCCCN3CCC(C)CC3)c([N+](=O)[O-])c2)c1	HCV inh inconclusive, MARV entry inh 4µM
CCCCN(Cc1cc2cc(OC)ccc2[nH]c1=O)S(=O)(=O)c1ccc(C)cc1	FMDV inh inconclusive, HCV inh 13µM, HCMV inh -70 (no result: Lassa entry inh, MARV entry inh)
Cc1ccc(S(=O)(=O)CCSc2nc(C)cc(C(F)(F)F)c2C#N)cc1	Lassa entry inh inconclusive, FMDV inh inconclusive, HCV inh inconclusive, HCMV inh -71
COc1cccc(C(=O)Cn2c(Br)nc3c2c(=O)n(C)c(=O)n3C)c1	none
COc1ccccc1C(=O)NCCC(=O)N1CC(=O)Nc2ccccc21	MARV entry inh inconclusive
O=C(NC1CCN(Cc2ccccc2)CC1)C1CCN(S(=O)(=O)c2cccc3nsnc23)CC1	FMDV inh inconclusive, HCMV inh -61.7
CC(C)Oc1ccc(C(=O)Nc2ccc(Cl)c(S(=O)(=O)Nc3ccc(Cl)cc3)c2)cc1	Lassa entry inh 11µM, HCV inh inconclusive, MARV entry inh inconclusive
COc1ccc(C(=O)Nc2ccc(Cl)c(S(=O)(=O)N3CCOCC3)c2)cc1	Lassa entry inh inconclusive, FMDV inh 25µM, HCV inh 8.9µM, MARV entry inh inconclusive, HCMV inh -76
CCSc1oc(-c2ccc(F)cc2)nc1S(=O)(=O)c1ccc(C)cc1	HCMV inh -65.3 (no result: SARS PLP yeast, HCV inh)
COc1cc(C2CC(=O)c3c([nH]c(C(=O)OCC4CCCCC4)c3C)C2)cc(OC)c1OC (stereo not given)	FMDV inh inconclusive, MARV entry inh inconclusive, HCMV inh inconclusive (no result: SARS PLP yeast, HCV inh)
Cc1ccc(S(=O)(=O)N2CCN(C(=O)c3c(C)nn(-c4ccccc4)c3Cl)CC2)cc1	Lassa entry inh inconclusive, HCV inh inconclusive, HCMV inh -75 (no result: FMDV inh)
Cc1ccc2occ(CC(=O)Nc3ccc(S(=O)(=O)N4CCC(C)CC4)cc3)c2c1	none (no result: SARS PLP yeast, HCV inh)
O=C(CCc1nc2sc3c(c2c(=O)[nH]1)CCCC3)NCCOc1ccccc1	Lassa entry inh inconclusive, HCV inh inconclusive
COc1ccc(S(=O)(=O)N(CCc2ccccc2)CC(=O)NCc2ccccc2)cc1OC	none (no result: SARS PLP yeast, HCV inh, MARV entry inh)
NS(=O)(=O)c1ccc(CCNCC(=O)NC2CC2)cc1	none
Cc1ccc2nc(Cl)c3cc(C(=O)N4CCCCC4)sc3c2c1	none (no result: SARS PLP yeast, HCV inh)
O=C(CO/N=C/c1ccccc1)N1c2ccccc2Oc2ccccc21	MARV entry inh inconclusive, HCMV inh -98.9
O=C1OC(c2ccccc2)=NC12CC2c1ccc(Cl)cc1 (stereo not given)	Lassa entry inh inconclusive, FMDV inh 28µM, MARV entry inh inconclusive
CC(CS(=O)(=O)c1ccccc1[N+](=O)[O-])N1CCOCC1 (stereo not given)	HCMV inh -81
COc1ccc(OCc2cc(C(=O)NCCN3CCCC(O)C3)no2)c(Cl)c1 (stereo not given)	HCV inh inconclusive
COc1ccc(Nc2nc(-c3ccc4c(c3)NC(=O)CO4)cs2)cc1	Lassa entry inh inconclusive, FMDV inh inconclusive, HCMV inh inconclusive
COc1cc(NC(=O)C2CCN(C(=O)c3sc4nc[nH]c(=O)c4c3C)CC2)cc(OC)c1OC	none (no result: SARS PLP yeast, HCV inh, MARV entry inh)
COc1cc(-c2cc(C)c3c(OC)ccc(OC)c3n2)cc2c1OCCN(C(=O)Cn1nc(C)cc1C)C2	none (no result: SARS PLP yeast, Lassa entry inh, HCV inh, MARV entry inh, HCMV inh)
O=C1CN(C(=O)COc2ccc(Cl)c(Cl)c2)c2ccccc2N1	HCMV inh -66.3
Nc1cc(-c2ccccc2)nc2ccccc12	none (no result: SARS PLP yeast, Lassa entry inh, FMDV inh, HCV inh, MARV entry inh)
COc1cc(-c2nccc3[nH]nc(-c4ccncc4)c23)cc(OC)c1OC	none (no result: SARS PLP yeast, Lassa entry inh, FMDV inh, HCV inh, MARV entry inh)
CC(C)N1CCN(c2ccc(OC[C@H]3CO[C@](Cn4cncn4)(c4ccc(Cl)cc4Cl)O3)cc2)CC1	HCV inh inconclusive, HCMV inh -99 (no result: SARS PLP yeast, Lassa entry inh, MARV entry inh)
CC(=O)c1cccc(NC(=O)c2c(N3CCCC3=O)c3cc(F)ccc3n2C)c1	none (no result: SARS PLP yeast, HCV inh, MARV entry inh)
COc1cc(CNCCN2CCOCC2)ccc1OCc1ccc(Cl)cc1Cl	Lassa entry inh inconclusive, HCV inh inconclusive, MARV entry inh inconclusive, HCMV inh -84.9
Cc1csc(NC(=O)CSCc2c(C)noc2C)n1	Lassa entry inh inconclusive
COc1cc2c(cc1OC)C(C)N(C(=O)c1cccc([N+](=O)[O-])c1)CC2 (stereo not given)	HCMV inh -74
